From PubChem BioAssay (NCI)
This is part of a sample that, as a whole, favours compounds with a hit. Of some 83,000 tested, about 20% had one in any assay.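 Results are percent growth after 48 hours of single-concentration exposure. 100 means growth as in untreated cells, lower positive values show inhibition; negative values down to -100 show cell death.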 Values without a mark were called inactive. The source made the active and inactive calls. How the source made its calls: active means growth percent below 10; inactive means the rest.

What was measured:
Experiment in all cases: NCI-60 one-dose screen, 48 h (100 = growth as untreated, 0 = no growth, -100 = all killed)
Details in all cases: 10 µM unless noted
SK-MEL-2 melanoma = system: SK-MEL-2 melanoma
EKVX NSCLC = system: EKVX NSCLC
SN12C renal = system: SN12C renal
UO-31 renal = system: UO-31 renal
TK-10 renal = system: TK-10 renal
ACHN renal = system: ACHN renal
CAKI-1 renal = system: CAKI-1 renal
CCRF-CEM leukemia = system: CCRF-CEM leukemia
MOLT-4 leukemia = system: MOLT-4 leukemia
A498 renal = system: A498 renal

| SMILES | growth (SK-MEL-2 melanoma) | growth (EKVX NSCLC) | growth (SN12C renal) | growth (UO-31 renal) | growth (TK-10 renal) | growth (ACHN renal) | growth (CAKI-1 renal) | growth (CCRF-CEM leukemia) | growth (MOLT-4 leukemia) | growth (A498 renal) |
| --- | --- | --- | --- | --- | --- | --- | --- | --- | --- | --- |
| COc1cc(C2CC(=O)Nc3n[nH]c(-c4ccccc4)c32)cc(OC)c1OC (stereo not given) | 59.8% | 78.2% | 84.2% | 87.1% | 97.7% | 104% | 92% | 70.2% | 54% |  |
| COc1ccc(C2=NC(=O)NC2c2ccc(OC)cc2)cc1 (stereo not given) | 59.9% | 75.9% | 71% | 61% | 87.6% | 83.2% | 50.6% | 68.3% | 65.8% |  |
| N=C(N)c1ccc(-c2ccc(-c3ccc(Cl)cn3)s2)cc1 | 99.8% | 65.8% | 10.2% | 57.6% | 91.9% | 12% | 63.2% | 3.3% (active) | 4.73% (active) |  |
| NS(=O)(=O)Oc1ccc(-c2sc3cc(O)ccc3c2C(=O)c2ccc(OCCN3CCCCC3)cc2)cc1 | 84% | 72.3% | 69.1% | 43.6% | 72.4% | 60.9% | 49.3% | 25.9% | 11% |  |
| CCCCCCCCn1cc(C2=C(c3coc4ccc(OC)cc34)C(=O)NC2=O)c2ccccc21 | 107% | 102% | 102% | 85.7% | 97.6% | 103% | 99.7% | 99% | 125% |  |
| O=C(NCCOCCOCCNc1cccc2c1C(=O)N(C1CCCNC1=O)C2=O)c1cc2c(o1)C(=O)c1ccccc1C2=O (stereo not given) | -13.6% (active) | 17.7% | -74.3% (active) | -19.8% (active) | 8.39% (active) | 14% | -10.1% (active) | 14.9% | 8.89% (active) |  |
| Cc1ccc(O)c(C(=O)c2ccccc2Cl)c1 | 112% | 87.7% | 103% | 79.7% | 98.4% | 94.8% | 84.2% | 115% | 94.8% |  |
| Cc1cc(Cc2cc(C)cc(C(C)(C)C)c2O)c(O)c(C(C)(C)C)c1 | 68.8% | 26.5% | 28.1% |  | 52.8% | 34.3% | 31% | 28.5% | 29.1% | 90.2% |
| C=C1C(=O)O[C@H]2[C@H]1CC/C(C(=O)NCCCCCCCCNC(=O)/C1=C/CC[C@@]3(C)O[C@H]3[C@H]3OC(=O)C(=C)[C@@H]3CC1)=C\CC[C@@]1(C)O[C@@H]21 | 80.1% | 97.2% | 76.2% | 80.8% | 64.4% |  |  | 4.79% (active) | 15.2% | 107% |
| Cc1ccc(NC(=O)C(Cl)Cl)cc1 | 83.6% | 109% | 98.9% | 83% |  | 100% | 103% | 100% | 14.2% | 80.9% |
| C=C(CNCCc1ccc(O)cc1)[C@@H]1CC[C@]2(COC3CCCCO3)CC[C@]3(C)[C@H](CC[C@@H]4[C@@]5(C)CCC(NCCO)C(C)(C)[C@@H]5CC[C@]43C)[C@@H]12 (stereo not given in full) | -81.3% (active) | -77.5% (active) | -92.2% (active) | -97.3% (active) |  | -99.2% (active) | -92.1% (active) | -51.1% (active) |  | -1.47% (active) |
| COC(=O)[C@]12CC[C@@H](C)[C@H](C)[C@@H]1C1=CC[C@@H]3[C@@]4(C)C(C=O)=C[C@@](C)(CO)C4=CC[C@@]3(C)[C@]1(C)CC2 | 52.4% | 34.4% | 37.6% | 27.8% |  | 17.1% | 42.8% | 18.7% | 8.61% (active) |  |
